# Experimental data as given in PubChem BioAssay (Tox21).
# Results filed as inconclusive are left out. Where a call stands in place of a potency, no number is given. Activity calls are given as the source filed them. Unless noted, calls come from the whole dose curve; as a rule, active = well fitted curve in the direction sought with a large enough effect in the repeat runs; inconclusive = weak or mixed curves; inactive = no such curve, though single readings can be large; an effect the other way counts as inactive or inconclusive.
# Legend:
# [1] = qHTS assay for small molecules that induce genotoxicity in human embryonic kidney cells expressing luciferase-tagged ATAD5 (AID 651632); note: nearly all actives have a fitted effect of over 15% in size
# Outline: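 ATAD5-luc HEK293T, 2,000 cells/well; cpd or DMSO pin-transferred; 16 hr, 37C/5% CO2; Amplite 30 min RT; luminescence.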
# [2] = qHTS assay for small molecule agonists of the p53 signaling pathway - cell viability (AID 651633; calls by dose curve;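 note: p53RE-bla HCT reporter cells with a stable beta-lactamase p53 reporter; series mostly up to about 83 µM; nearly all actives have a fitted effect of over 30% in size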)
# Outline: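 p53RE-bla cells, seeded at 4,000 per well and rested 5 h at 37 C/5% CO2, received compounds in DMSO for 16 h at 37 C. CellTiter-Glo was then added, and luminescence was read after 30 min at room temperature to gauge cytotoxicity.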
# [3] = qHTS assay for small molecules that induce genotoxicity in human embryonic kidney cells expressing luciferase-tagged ATAD5 - cell viability (AID 651634; calls by dose curve; note: nearly all actives have a fitted effect of over 25% in size)
# Outline: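 Fluorescence from CellTiter-Fluor, reporting protease activity within live cells, served as the viability read-out. HEK293T cells carrying luciferase-tagged ATAD5 had been treated with compound for 15.5 hr at 37C.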
# [4] = qHTS assay for small molecule disruptors of the mitochondrial membrane potential - cell viability (AID 720634; calls by dose curve;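 note: human HepG2 liver cancer cells; series mostly up to about 83 µM; nearly all actives have a fitted effect of over 20% in size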)
# Outline: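 Cells: HepG2, 2,000/well, attached overnight. Compound 1 hr, 37 C/5% CO2. +m-MPI dye, +CellTiter-Glo 30 min RT. Readout: luminescence (ATP).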
# [5] = qHTS assay to test for compound auto fluorescence at 590 nm (red) in HepG2 cells (AID 720674)
# Outline: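 Rose Bengal sodium served as the red fluorophore standard. HepG2 monolayers (overnight attachment, MEM with 10% FBS) were exposed to test compounds for 1 hr at 37 C and read at Ex 540/Em 590 nm.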
# [6] = qHTS assay to test for compound auto fluorescence at 535 nm (green) in HepG2 cells (AID 720675)
# [7] = qHTS assay to test for compound auto fluorescence at 460 nm (blue) in HEK293 cells (AID 720678)
# Outline: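 After cell attachment (4-5 hr, 37C), compounds were pinned onto HEK293 monolayers in 10% dialyzed FBS medium. The blue channel (405/460 nm) was read following overnight culture. Equivalency was calculated against triamterene.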
# [8] = qHTS assay to test for compound auto fluorescence at 590 nm (red) in HEK293 cells (AID 720679)
# Outline: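 Plates of HEK293 cells (10% dialyzed FBS) are treated with 23 nL compound or DMSO vehicle after a 4-5 hr attachment period, incubated overnight at 37C, and read for red fluorescence at 540/590nm.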
# [9] = qHTS assay to test for compound auto fluorescence at 535 nm (green) in HEK293 cells (AID 720680)
# [10] = qHTS assay to test for compound auto fluorescence at 460 nm (blue) in HEK293 cell free culture (AID 720681)
# Outline: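 Test compounds were pinned into cell-free culture medium (DMEM with 10% FBS) and fluorescence was read directly at Ex/Em 405/460 nm. Signals were expressed as fluorescence equivalents of triamterene, with DMSO vehicle as control.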
# [11] = qHTS assay to test for compound auto fluorescence at 535 nm (green) in HEK293 cell free culture (AID 720682)
# Outline: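 Intrinsic compound fluorescence is measured in culture medium containing 10% FBS, with excitation at 485 nm and detection at 535 nm, referenced to fluorescein.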
# [12] = qHTS assay to test for compound auto fluorescence at 590 nm (red) in HEK293 cell free culture (AID 720683)
# Outline: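 Tox21 10K library compounds were pinned into cell-free DMEM with 10% FBS and fluorescence was read at excitation 540 nm. Activity is expressed as Rose Bengal sodium equivalency.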
# [13] = qHTS assay to test for compound auto fluorescence at 590 nm (red) in HepG2 cell free culture (AID 720684)
# Outline: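 Measured in medium alone (MEM containing 10% FBS) following pintool addition of compound; emission at 590 nm with 540 nm excitation, referenced to Rose Bengal sodium.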
# [14] = qHTS assay to test for compound auto fluorescence at 460 nm (blue) in HepG2 cell free culture (AID 720685)
# Outline: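 Compound (23 nL) or DMSO pinned into cell-free MEM with 10% FBS; blue fluorescence read at 405/460 nm excitation/emission, expressed as auto-fluorescence equivalency to triamterene.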
# [15] = qHTS assay to test for compound auto fluorescence at 535 nm (green) in HepG2 cell free culture (AID 720686)
# [16] = qHTS assay to test for compound auto fluorescence at 460 nm (blue) in HepG2 cells (AID 720687)
# Outline: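 Cells (2,000/well in MEM with 10% FBS) attached overnight at 37 C, then were exposed to compound or DMSO for 1 hr at 37 C, 5% CO2. Fluorescence read at Ex/Em 405/460 nm, expressed as triamterene-equivalent signal.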
# [17] = qHTS assay for small molecule disruptors of the mitochondrial membrane potential (AID 720635); note: potency is the fitted concentration of half-maximal effect
# Outline: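 HepG2 cells (2,000/well) attached overnight at 37C, then took compound for 1 hr at 37C, 5% CO2. Mito-MPS dye was added for 30 min; fluorescence was read at 490/535 nm (monomers) and 540/590 nm (aggregates).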
# [18] = biological target: Glucocorticoid receptor (Homo sapiens) (UniProt P04150); test: qHTS assay to identify small molecule agonists of the glucocorticoid receptor (GR) signaling pathway (AID 720691; active = well fitted activation curve with a large enough effect in the signal ratio in the repeat runs, not every such curve was filed as active; the % refers to the signal ratio)
# Outline: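 Fluorescence intensity from LiveBLAzer B/G FRET substrate (2 h, room temperature) reports beta-lactamase expression driven by the glucocorticoid response element in GR-bla HeLa cells after 18 h compound exposure at 37 C.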
# [19] = biological target: Glucocorticoid receptor (Homo sapiens) (UniProt P04150); test: qHTS assay to identify small molecule antagonists of the glucocorticoid receptor (GR) signaling pathway (AID 720692; active = well fitted inhibition curve with a large enough effect in the signal ratio in the repeat runs, not every such curve was filed as active; the % refers to the signal ratio)
# Outline: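 HeLa GR-bla cells; cmpd + dex 5 nM final, 18 h 37 C; LiveBLAzer B/G FRET substrate 2 h RT; fluorescence intensity read. Antagonist mode, qHTS.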
# Glucocorticoid receptor (Homo sapiens), sequence (P04150 whole entry, looked up): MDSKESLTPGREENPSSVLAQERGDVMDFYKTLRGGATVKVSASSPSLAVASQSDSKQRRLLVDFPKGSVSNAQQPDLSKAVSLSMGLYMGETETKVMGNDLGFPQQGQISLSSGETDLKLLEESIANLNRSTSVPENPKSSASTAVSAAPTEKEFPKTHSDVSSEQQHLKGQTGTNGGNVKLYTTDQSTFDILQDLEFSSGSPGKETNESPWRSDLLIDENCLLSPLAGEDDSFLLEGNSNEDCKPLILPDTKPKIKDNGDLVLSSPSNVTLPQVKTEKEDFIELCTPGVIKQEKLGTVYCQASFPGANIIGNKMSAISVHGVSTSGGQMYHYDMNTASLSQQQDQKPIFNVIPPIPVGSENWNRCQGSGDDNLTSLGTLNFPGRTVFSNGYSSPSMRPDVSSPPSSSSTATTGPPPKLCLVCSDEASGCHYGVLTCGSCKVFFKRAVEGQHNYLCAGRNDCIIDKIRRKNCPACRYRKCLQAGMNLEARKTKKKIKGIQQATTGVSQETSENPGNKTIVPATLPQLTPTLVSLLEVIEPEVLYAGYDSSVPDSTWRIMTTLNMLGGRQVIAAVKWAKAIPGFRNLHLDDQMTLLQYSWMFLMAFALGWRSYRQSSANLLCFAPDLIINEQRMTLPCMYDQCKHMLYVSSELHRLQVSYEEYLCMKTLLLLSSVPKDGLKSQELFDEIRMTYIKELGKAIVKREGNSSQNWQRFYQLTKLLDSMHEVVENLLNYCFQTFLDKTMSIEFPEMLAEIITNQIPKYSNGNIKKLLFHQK
SMILES,Potency [1],outcome [2],Potency [3],Potency [4],outcome [5],outcome [6],outcome [7],outcome [8],outcome [9],outcome [10],outcome [11],outcome [12],outcome [13],outcome [14],outcome [15],outcome [16],Potency [17],Potency [18],Potency [19]
NC(CSCC(=O)O)C(=O)O (stereo not given),inactive,inactive,inactive,inactive,inactive,inactive,inactive,inactive,inactive,inactive,inactive,inactive,inactive,inactive,inactive,inactive,,,
CC(=O)CC(C)C,inactive,inactive,,inactive,inactive,inactive,inactive,inactive,inactive,inactive,inactive,inactive,inactive,inactive,inactive,inactive,inactive,inactive,inactive
COCCCOCCCOC,inactive,inactive,inactive,inactive,inactive,inactive,inactive,inactive,inactive,,inactive,inactive,inactive,inactive,inactive,inactive,inactive,,
C=C1CC[C@H]2C[C@@H]1C2(C)C,inactive,inactive,inactive,,inactive,inactive,inactive,inactive,inactive,inactive,inactive,inactive,inactive,inactive,inactive,inactive,,,
CN1C(=O)N(C)C(O)C1O (stereo not given),inactive,inactive,inactive,inactive,inactive,inactive,inactive,inactive,inactive,inactive,inactive,inactive,inactive,inactive,inactive,inactive,,inactive,inactive
Nc1c[n+](N2CCOCC2)no1,inactive,inactive,inactive,inactive,,inactive,inactive,inactive,inactive,,inactive,inactive,inactive,,inactive,inactive,inactive,inactive,inactive
c1cnc(N2CCN(Cc3ccc4c(c3)OCO4)CC2)nc1,inactive,inactive,inactive,inactive,inactive,inactive,inactive,inactive,inactive,inactive,inactive,inactive,inactive,,inactive,inactive,inactive,inactive,inactive
CCOC(C)(C)C,inactive,inactive,inactive,inactive,inactive,inactive,inactive,inactive,inactive,inactive,inactive,inactive,inactive,inactive,inactive,inactive,,,
CC(C)(C)c1nnc(NS(=O)(=O)c2ccccc2)s1,inactive,inactive,inactive,inactive,inactive,inactive,inactive,inactive,inactive,inactive,inactive,inactive,inactive,inactive,inactive,inactive,,inactive,inactive
CC(=O)CC(C)(C)C1CCCCC1,inactive,inactive,inactive,inactive,inactive,inactive,inactive,inactive,inactive,inactive,inactive,inactive,inactive,inactive,inactive,inactive,,,
CC(C(=O)O)c1ccc(CC2CCCC2=O)cc1 (stereo not given),inactive,inactive,inactive,inactive,inactive,inactive,inactive,inactive,inactive,,inactive,inactive,inactive,inactive,inactive,inactive,inactive,,
C=CCS(=O)(=O)O,inactive,inactive,,inactive,inactive,inactive,inactive,inactive,inactive,,inactive,inactive,inactive,inactive,inactive,inactive,inactive,inactive,
Cc1ccc(C#N)cc1,inactive,inactive,inactive,inactive,inactive,inactive,inactive,inactive,inactive,inactive,inactive,inactive,inactive,inactive,inactive,inactive,,inactive,inactive
COC(=O)c1cc(C(=O)OC)cc(S(=O)(=O)O)c1,inactive,inactive,,inactive,inactive,inactive,inactive,inactive,inactive,,inactive,inactive,inactive,inactive,inactive,inactive,inactive,inactive,
CN(C)CCCSc1ccccc1NC(=O)/C=C/c1ccccc1,inactive,inactive,,inactive,inactive,inactive,inactive,inactive,inactive,inactive,inactive,inactive,inactive,inactive,inactive,inactive,inactive,inactive,inactive
CCC=O,inactive,inactive,inactive,inactive,inactive,inactive,inactive,inactive,inactive,inactive,inactive,inactive,inactive,inactive,inactive,inactive,,,
CCOC(=O)c1c(C)n(C)c2ccc(O)cc12,inactive,inactive,inactive,inactive,inactive,inactive,inactive,inactive,inactive,,inactive,inactive,inactive,inactive,inactive,inactive,7.84 µM (active),inactive,inactive
